# Experimental data: ChEMBL document CHEMBL2218924, “A broad activity screen in support of a chemogenomic map for kinase signalling research and drug discovery” (Biochem J, 2013); call rule not given here
# Experiments:
# [1] = target: T1, Ephrin type-A receptor 3 (Homo sapiens) (UniProt P29320); conditions: at 10 µM
# T1 sequence (whole entry): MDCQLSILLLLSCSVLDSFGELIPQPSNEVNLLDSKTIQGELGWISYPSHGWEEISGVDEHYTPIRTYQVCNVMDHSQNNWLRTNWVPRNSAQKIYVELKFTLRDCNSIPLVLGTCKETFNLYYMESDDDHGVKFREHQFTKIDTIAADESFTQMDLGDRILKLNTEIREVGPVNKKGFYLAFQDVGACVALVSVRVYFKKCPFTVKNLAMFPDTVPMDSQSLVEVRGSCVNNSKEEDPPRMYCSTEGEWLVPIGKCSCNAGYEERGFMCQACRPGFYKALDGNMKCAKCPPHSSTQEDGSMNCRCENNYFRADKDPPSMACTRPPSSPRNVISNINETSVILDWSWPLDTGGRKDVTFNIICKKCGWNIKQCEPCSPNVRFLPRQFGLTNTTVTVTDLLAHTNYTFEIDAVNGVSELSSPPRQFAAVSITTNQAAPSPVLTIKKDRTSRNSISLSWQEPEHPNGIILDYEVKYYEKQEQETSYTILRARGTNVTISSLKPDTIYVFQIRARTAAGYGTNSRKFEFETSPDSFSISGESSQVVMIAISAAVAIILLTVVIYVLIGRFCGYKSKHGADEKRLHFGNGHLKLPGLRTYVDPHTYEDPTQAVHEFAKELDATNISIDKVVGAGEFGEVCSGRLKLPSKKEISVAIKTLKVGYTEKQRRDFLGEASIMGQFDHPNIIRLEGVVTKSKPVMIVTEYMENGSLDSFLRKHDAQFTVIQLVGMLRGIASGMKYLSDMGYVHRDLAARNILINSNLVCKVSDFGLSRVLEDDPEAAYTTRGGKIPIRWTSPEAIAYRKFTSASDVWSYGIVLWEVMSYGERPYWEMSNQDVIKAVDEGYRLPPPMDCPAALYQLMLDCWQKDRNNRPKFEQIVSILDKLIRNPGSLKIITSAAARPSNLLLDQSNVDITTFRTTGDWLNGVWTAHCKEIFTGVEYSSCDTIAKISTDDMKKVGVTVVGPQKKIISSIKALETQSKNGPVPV
# [2] = target: Ephrin type-A receptor 4 (Homo sapiens) (UniProt P54764); conditions: at 1 µM
# [3] = target: Ephrin type-A receptor 4 (Homo sapiens) (UniProt P54764); conditions: at 10 µM
# [4] = target: Ephrin type-A receptor 5 (Homo sapiens) (UniProt P54756); conditions: at 1 µM
# [5] = target: Ephrin type-A receptor 5 (Homo sapiens) (UniProt P54756); conditions: at 10 µM
# [6] = target: Ephrin type-A receptor 7 (Homo sapiens) (UniProt Q15375); conditions: at 1 µM
# [7] = target: Ephrin type-A receptor 7 (Homo sapiens) (UniProt Q15375); conditions: at 10 µM
# [8] = target: T2, Ephrin type-A receptor 8 (Homo sapiens) (UniProt P29322); conditions: at 1 µM
# T2 sequence (whole entry): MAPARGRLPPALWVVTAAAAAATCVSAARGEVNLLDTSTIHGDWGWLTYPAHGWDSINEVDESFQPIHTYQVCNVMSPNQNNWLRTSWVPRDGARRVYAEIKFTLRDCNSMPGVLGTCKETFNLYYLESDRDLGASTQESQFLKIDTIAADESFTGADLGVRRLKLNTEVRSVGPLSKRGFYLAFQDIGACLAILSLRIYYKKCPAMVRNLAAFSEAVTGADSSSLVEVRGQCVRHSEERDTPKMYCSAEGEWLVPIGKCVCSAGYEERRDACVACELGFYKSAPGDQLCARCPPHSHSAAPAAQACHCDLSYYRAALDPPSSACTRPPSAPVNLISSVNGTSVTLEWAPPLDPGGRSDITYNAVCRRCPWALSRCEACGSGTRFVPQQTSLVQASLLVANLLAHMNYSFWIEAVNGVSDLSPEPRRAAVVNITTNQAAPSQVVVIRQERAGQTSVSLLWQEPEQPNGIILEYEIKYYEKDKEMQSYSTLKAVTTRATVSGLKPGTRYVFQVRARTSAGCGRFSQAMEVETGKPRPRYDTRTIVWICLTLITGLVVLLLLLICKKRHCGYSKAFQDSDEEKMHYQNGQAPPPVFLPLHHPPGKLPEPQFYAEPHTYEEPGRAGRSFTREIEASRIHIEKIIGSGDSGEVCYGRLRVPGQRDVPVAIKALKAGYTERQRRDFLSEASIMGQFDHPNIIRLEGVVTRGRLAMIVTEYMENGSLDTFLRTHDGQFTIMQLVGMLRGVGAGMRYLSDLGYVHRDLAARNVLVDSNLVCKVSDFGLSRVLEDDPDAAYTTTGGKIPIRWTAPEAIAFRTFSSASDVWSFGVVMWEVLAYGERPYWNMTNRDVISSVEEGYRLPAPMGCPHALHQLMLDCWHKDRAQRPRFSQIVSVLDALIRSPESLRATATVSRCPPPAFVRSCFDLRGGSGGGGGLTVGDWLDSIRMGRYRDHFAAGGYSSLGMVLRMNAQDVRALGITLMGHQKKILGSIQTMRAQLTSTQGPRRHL
# [9] = target: T2, Ephrin type-A receptor 8 (Homo sapiens); conditions: at 10 µM
# [10] = target: T3, Ephrin type-B receptor 1 (Homo sapiens) (UniProt P54762); conditions: at 10 µM
# T3 sequence (whole entry): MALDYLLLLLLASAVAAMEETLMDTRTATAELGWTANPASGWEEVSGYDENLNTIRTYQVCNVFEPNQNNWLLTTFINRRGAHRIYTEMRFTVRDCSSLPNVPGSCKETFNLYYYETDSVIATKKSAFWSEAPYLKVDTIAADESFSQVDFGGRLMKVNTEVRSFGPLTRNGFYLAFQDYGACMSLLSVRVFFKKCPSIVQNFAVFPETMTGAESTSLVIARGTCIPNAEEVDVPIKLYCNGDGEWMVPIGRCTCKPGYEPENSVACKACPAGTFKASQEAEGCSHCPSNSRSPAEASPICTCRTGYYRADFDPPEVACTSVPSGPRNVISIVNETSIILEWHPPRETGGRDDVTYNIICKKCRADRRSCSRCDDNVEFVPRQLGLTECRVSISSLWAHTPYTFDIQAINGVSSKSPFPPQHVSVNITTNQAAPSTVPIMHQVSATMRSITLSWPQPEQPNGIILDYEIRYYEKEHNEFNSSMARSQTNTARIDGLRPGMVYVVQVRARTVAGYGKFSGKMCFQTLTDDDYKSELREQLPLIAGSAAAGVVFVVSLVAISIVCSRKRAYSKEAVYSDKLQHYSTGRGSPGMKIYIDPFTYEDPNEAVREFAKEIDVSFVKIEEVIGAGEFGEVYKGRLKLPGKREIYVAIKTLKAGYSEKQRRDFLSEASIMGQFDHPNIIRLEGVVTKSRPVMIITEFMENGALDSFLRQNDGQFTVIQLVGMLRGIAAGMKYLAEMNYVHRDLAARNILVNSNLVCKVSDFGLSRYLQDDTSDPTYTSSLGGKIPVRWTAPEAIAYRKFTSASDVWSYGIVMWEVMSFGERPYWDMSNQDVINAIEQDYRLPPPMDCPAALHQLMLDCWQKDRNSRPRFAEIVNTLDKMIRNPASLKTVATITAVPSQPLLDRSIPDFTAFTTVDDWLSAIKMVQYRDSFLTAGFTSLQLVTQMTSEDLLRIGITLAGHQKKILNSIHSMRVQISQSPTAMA
# [11] = target: T4, Ephrin type-B receptor 2 (Homo sapiens) (UniProt P29323); conditions: at 1 µM
# T4 sequence (whole entry): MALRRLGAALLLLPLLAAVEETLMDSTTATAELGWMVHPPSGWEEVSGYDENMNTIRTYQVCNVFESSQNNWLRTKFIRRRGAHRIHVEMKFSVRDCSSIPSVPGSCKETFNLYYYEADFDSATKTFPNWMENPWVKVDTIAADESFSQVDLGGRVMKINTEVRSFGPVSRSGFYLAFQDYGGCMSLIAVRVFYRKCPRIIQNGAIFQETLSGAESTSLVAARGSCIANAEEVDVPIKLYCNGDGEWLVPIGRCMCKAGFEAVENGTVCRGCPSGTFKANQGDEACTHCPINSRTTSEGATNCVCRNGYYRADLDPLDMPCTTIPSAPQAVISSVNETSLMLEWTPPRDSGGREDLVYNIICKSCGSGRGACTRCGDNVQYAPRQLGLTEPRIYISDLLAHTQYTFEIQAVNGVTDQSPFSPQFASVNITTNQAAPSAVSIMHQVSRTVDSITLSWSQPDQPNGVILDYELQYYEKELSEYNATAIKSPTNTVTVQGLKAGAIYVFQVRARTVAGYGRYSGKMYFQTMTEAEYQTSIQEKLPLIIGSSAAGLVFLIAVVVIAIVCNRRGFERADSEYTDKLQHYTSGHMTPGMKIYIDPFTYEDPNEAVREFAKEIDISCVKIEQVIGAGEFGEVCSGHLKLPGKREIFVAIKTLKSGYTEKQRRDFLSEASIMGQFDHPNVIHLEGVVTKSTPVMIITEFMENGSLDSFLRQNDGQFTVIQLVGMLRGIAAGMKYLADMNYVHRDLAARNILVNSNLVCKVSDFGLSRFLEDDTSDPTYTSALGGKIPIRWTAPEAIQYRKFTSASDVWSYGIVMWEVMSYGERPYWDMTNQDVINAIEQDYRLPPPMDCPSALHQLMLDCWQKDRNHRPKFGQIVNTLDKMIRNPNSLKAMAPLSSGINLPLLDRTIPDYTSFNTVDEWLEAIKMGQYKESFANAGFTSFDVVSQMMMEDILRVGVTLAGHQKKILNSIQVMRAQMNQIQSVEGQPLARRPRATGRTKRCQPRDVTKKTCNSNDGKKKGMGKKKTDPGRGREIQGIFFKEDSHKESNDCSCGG
# [12] = target: T4, Ephrin type-B receptor 2 (Homo sapiens); conditions: at 10 µM
# [13] = target: T5, Ephrin type-B receptor 3 (Homo sapiens) (UniProt P54753); conditions: at 1 µM
# T5 sequence (whole entry): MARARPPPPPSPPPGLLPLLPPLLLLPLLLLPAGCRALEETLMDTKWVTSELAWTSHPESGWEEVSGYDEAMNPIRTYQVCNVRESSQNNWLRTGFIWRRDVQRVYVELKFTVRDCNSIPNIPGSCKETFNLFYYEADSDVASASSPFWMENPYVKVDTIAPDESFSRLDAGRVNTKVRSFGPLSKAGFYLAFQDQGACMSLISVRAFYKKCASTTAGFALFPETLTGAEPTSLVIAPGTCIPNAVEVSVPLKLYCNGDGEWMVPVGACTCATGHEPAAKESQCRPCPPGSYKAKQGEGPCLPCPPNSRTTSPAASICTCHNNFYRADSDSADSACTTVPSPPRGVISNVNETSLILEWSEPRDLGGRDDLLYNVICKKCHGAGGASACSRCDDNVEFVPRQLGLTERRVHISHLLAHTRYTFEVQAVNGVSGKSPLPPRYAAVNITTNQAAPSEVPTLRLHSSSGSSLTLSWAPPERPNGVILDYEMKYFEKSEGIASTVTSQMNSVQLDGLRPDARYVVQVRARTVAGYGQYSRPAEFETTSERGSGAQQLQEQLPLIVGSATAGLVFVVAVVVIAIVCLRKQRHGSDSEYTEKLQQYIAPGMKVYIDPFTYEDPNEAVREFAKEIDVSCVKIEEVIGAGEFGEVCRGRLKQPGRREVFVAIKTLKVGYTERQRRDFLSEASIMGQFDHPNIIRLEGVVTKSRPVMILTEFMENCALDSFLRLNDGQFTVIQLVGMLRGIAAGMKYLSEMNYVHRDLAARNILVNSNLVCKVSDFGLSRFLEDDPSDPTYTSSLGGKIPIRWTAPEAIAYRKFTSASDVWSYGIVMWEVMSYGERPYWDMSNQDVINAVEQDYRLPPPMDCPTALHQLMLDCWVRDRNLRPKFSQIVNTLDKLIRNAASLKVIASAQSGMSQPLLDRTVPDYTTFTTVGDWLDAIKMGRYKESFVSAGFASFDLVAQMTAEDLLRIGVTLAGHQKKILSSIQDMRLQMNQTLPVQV
# [14] = target: T5, Ephrin type-B receptor 3 (Homo sapiens); conditions: at 10 µM
# [15] = target: T6, Ephrin type-B receptor 4 (Homo sapiens) (UniProt P54760); conditions: at 1 µM
# T6 sequence (whole entry): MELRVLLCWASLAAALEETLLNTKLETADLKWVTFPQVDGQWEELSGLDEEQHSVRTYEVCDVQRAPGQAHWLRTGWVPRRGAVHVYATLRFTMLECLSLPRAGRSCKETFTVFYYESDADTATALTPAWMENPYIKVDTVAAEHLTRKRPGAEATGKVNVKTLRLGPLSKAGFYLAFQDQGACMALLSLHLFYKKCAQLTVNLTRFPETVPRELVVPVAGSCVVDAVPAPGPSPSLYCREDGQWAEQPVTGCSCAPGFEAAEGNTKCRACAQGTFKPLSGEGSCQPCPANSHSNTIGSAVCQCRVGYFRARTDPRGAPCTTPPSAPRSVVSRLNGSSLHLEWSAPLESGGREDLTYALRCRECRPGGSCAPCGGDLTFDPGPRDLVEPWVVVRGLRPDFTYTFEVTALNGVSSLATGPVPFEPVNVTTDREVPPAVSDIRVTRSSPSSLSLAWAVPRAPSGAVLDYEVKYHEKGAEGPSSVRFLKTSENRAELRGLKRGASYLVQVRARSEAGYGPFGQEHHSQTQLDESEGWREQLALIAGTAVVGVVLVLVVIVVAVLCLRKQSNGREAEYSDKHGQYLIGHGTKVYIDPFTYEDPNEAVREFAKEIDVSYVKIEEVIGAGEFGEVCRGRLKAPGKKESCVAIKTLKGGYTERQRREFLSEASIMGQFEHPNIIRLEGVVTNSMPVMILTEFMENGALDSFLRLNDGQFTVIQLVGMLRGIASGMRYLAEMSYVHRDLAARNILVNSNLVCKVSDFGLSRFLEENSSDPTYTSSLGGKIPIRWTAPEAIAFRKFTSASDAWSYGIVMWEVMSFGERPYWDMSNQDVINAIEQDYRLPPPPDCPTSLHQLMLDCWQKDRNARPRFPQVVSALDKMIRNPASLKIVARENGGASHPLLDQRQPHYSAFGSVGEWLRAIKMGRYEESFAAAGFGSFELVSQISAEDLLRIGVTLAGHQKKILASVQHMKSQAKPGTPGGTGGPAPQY
# [16] = target: Receptor tyrosine-protein kinase erbB-4 (Homo sapiens) (UniProt Q15303); conditions: at 1 µM
# [17] = target: Receptor tyrosine-protein kinase erbB-4 (Homo sapiens) (UniProt Q15303); conditions: at 10 µM
# [18] = target: Focal adhesion kinase 1 (Homo sapiens) (UniProt Q05397); conditions: at 1 µM
# Ephrin type-A receptor 5 (Homo sapiens), sequence (P54756 whole entry): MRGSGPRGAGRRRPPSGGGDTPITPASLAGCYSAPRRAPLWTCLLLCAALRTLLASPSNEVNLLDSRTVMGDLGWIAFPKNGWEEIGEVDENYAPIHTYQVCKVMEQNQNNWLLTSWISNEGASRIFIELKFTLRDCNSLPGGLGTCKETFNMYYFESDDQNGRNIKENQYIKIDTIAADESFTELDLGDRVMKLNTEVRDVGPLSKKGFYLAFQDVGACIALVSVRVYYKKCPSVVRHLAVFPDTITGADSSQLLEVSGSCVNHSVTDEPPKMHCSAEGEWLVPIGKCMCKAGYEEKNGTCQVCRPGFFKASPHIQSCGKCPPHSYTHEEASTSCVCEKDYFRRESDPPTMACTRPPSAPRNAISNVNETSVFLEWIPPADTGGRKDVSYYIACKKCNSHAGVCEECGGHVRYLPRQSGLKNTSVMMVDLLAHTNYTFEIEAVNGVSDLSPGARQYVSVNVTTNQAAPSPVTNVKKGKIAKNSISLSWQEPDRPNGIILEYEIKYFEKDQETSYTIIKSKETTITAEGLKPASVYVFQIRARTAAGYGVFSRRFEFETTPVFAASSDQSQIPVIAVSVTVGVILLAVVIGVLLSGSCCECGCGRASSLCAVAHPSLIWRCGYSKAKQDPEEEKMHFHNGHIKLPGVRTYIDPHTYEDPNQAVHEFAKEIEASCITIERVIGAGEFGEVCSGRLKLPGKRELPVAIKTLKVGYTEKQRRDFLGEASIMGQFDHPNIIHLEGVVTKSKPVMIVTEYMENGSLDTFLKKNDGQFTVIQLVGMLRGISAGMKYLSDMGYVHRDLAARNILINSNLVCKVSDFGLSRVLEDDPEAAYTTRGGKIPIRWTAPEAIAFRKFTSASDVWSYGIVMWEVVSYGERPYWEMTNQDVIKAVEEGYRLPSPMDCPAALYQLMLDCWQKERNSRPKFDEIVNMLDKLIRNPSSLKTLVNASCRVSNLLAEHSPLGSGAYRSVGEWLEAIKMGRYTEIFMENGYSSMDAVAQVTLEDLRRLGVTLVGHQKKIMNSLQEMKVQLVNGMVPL
# Receptor tyrosine-protein kinase erbB-4 (Homo sapiens), sequence (Q15303 whole entry): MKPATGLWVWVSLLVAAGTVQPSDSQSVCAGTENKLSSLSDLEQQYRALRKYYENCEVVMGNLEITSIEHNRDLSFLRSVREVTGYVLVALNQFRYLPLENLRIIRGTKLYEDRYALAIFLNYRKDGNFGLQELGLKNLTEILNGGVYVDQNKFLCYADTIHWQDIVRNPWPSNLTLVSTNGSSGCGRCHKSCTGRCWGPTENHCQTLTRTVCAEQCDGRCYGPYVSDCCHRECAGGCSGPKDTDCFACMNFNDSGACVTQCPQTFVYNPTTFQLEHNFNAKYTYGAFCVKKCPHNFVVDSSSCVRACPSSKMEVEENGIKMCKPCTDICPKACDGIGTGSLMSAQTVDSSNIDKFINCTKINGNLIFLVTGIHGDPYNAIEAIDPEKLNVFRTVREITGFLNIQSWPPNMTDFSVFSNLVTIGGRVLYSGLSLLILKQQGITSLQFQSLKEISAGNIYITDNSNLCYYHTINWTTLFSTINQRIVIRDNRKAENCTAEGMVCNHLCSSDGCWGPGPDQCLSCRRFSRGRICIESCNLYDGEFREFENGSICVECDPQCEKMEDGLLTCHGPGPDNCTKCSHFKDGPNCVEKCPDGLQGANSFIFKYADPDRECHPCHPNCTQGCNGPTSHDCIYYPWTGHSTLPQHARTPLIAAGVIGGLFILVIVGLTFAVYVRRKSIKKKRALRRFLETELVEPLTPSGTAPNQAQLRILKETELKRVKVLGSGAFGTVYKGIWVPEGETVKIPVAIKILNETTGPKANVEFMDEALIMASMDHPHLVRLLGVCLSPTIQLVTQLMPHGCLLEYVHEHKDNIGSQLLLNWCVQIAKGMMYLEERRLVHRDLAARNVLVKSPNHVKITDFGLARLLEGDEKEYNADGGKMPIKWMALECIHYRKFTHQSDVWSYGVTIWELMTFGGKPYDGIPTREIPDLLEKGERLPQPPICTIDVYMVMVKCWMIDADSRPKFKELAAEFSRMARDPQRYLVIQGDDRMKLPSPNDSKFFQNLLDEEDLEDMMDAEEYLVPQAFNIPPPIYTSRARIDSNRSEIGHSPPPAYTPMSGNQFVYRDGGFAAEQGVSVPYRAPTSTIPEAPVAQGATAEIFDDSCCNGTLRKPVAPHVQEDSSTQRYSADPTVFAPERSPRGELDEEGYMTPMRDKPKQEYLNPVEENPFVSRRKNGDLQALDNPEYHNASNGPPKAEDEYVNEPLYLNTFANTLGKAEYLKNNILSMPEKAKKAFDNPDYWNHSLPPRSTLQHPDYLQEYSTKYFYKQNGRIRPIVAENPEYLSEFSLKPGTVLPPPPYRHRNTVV
# Ephrin type-A receptor 4 (Homo sapiens), sequence (P54764 whole entry): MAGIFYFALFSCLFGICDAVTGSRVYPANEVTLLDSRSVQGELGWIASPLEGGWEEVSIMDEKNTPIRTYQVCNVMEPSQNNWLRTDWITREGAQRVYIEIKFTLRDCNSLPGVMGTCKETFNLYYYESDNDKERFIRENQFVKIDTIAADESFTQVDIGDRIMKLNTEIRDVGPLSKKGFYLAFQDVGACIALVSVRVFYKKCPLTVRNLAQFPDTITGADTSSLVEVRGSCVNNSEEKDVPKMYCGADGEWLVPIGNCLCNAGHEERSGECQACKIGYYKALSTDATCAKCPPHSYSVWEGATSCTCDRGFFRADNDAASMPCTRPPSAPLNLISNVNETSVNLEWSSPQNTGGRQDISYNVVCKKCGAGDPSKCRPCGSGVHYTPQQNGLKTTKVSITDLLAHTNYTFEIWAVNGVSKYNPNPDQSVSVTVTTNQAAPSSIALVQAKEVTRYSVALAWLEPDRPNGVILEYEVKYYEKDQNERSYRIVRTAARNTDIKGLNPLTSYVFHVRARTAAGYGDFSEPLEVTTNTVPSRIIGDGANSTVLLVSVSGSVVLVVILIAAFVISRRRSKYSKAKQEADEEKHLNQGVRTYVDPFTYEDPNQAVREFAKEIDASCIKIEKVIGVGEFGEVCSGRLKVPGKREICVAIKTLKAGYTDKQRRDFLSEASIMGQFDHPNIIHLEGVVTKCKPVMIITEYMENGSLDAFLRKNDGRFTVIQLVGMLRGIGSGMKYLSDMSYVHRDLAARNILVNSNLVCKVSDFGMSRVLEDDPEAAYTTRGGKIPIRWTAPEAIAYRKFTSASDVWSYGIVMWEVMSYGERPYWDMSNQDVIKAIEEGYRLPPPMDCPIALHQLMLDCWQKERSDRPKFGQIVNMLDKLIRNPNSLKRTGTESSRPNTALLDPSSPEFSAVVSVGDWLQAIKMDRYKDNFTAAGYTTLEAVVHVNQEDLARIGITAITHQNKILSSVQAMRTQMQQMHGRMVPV
# Ephrin type-A receptor 7 (Homo sapiens), sequence (Q15375 28-998 limits assumed): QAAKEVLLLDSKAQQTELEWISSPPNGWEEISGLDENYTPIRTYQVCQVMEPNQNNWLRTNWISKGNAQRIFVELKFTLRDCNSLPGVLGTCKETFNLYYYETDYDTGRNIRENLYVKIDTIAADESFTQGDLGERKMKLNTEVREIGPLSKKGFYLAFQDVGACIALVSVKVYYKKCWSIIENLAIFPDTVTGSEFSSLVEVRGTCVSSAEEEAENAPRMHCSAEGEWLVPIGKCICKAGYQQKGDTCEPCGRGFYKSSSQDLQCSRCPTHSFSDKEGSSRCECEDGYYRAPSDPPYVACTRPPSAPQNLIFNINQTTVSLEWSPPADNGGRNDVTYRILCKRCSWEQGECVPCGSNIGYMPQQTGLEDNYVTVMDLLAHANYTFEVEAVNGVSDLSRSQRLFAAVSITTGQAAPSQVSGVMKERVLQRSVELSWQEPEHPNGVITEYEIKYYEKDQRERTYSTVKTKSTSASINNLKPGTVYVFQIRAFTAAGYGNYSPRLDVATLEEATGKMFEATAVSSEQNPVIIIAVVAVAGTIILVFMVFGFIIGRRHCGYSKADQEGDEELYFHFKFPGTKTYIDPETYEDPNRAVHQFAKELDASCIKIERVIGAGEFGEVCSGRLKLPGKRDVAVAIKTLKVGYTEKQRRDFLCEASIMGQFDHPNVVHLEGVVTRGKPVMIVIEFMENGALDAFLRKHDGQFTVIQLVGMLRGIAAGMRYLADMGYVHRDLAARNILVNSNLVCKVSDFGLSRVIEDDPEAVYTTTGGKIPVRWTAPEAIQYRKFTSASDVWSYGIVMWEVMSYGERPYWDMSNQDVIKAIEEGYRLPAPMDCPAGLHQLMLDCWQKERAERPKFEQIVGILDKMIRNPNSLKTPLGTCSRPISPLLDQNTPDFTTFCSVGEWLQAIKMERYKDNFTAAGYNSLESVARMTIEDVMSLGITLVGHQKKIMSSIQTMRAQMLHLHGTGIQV
compound,measurement,setting,value
O=C(CCCc1ccc(-c2ccccc2F)cc1)Nc1ccc(O)cc1,residual activity,[1],111%
same,residual activity,[2],108%
same,residual activity,[3],96%
same,residual activity,[4],111%
same,residual activity,[5],106%
same,residual activity,[6],102%
same,residual activity,[7],104%
same,residual activity,[8],103%
same,residual activity,[9],94%
same,residual activity,[10],98%
same,residual activity,[11],107%
same,residual activity,[12],112%
same,residual activity,[13],109% (inactive)
same,residual activity,[14],97%
same,residual activity,[15],93%
same,residual activity,[16],111%
same,residual activity,[17],127%
same,residual activity,[18],105%
